Results filed as inconclusive are left out. A number with no mark means an inactive call. Active and inactive are the calls of the source. The call rests on the fitted dose curve; in most records, active means well fitted inhibition curve with a large enough effect; inconclusive means small, poorly fitted or top-dose-only effect; inactive means flat fitted curve, though single readings scatter.
What follows are compounds tested against D(3) dopamine receptor (Homo sapiens) (UniProt P35462) (assay: HTS Assay for Allosteric Antagonists of the Human D2 Dopamine Receptor: SAR in D3 Beta Arrestin Assay). Details: DiscoveRx PathHunter D3 beta-arrestin, luminescence, 90 min; series mostly up to 57.1 µM; activity, negative = inhibition: at the top concentration.
D(3) dopamine receptor (Homo sapiens), sequence (P35462 whole entry, looked up): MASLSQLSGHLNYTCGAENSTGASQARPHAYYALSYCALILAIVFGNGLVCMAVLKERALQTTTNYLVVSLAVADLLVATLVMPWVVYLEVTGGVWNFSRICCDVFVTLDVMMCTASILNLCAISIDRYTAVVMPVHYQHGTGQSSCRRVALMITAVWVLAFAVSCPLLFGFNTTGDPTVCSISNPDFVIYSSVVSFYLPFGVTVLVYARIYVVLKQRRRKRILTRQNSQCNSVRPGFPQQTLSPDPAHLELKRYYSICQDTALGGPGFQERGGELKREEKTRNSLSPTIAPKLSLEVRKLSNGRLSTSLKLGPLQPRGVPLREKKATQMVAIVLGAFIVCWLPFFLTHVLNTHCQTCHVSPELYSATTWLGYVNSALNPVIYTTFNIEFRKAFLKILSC
Description: There is great interest in identifying small molecule ligands for G-protein coupled receptors (GPCRs) as nearly 50% of all FDA-approved drugs target these important receptor proteins. […] Amongst the dopamine receptors (DARs), the D2 is arguably one of the most validated drug targets in neurology and psychiatry. For instance, all receptor-based antiparkinsonian drugs primarily work via stimulating the D2 DAR, whereas all FDA-approved antipsychotic agents are antagonists of this receptor. The D2 DAR is also therapeutically targeted in other disorders such as restless legs syndrome, tardive dyskinesia, Tourette's syndrome, and hyperprolactinemia. […] This is an selectivity assay to test the lead compounds against the D3 receptor, using a beta arrestin assay. NIH Molecular Libraries Probe Production Network [MLPCN] NIH Chemical Genomics Center [NCGC] Grant: NS0676421 PI Name: David Sibley, National Institutes of Neurological Disorders and Stroke
DiscoveRx D3 cells were thawed from frozen stock and seeded at 2,100 cells/ 3 uL/well media (DiscoveRx Plating Reagent 2) with MultiDrop Combi dispenser (Thermo Scientific, Logan, UT) onto white tissue culture treated 1536-well Aurora plates (Brooks Automation, Chelmsford, MA) and allowed to attach overnight at 37 deg C, 5% CO2. Next, 23 nL/well of compound solutions in DMSO were added with a pintool transfer (Kalypsis, San Diego, CA). As the positive control, 1 uL/well dopamine (EC100, 57 uM final concentration) diluted in buffer (HBSS + 10 mM HEPES + SMB + 0.1% Tween-20) was dispensed to 1 column of each plate. The rest of the plate was dispensed with buffer only, 1 uL/well as well. The cells were stimulated by compounds or dopamine control for 90 minutes at 37 deg C, 5% CO2, after which 1.5 ul/well of DiscoveRx detection reagent was added with BioRAPTR FRD dispenser. The detection reagent was prepared by mixing of Galacton Star Substrate, Emerald II solution and PathHunter buffer (supplied by the assay kit) together at 1:5:19 proportion accordingly just prior to dispensing. The plates were incubated at ambient temperature for 1 hour and then the luminescent signal was read on ViewLux plate reader (PerkinElmer, Waltham, MA).

SMILES	Potency	activity, negative = inhibition
OC1(c2ccc(Cl)cc2)CCN(Cc2c[nH]c3ccccc23)CC1	0.0646 µM (active)	–
CCN1C(=O)c2ccccc2S(=O)c2ccc(C(=O)NCc3ccc(OC)cc3)cc21 (stereo not drawn)	5.76 µM (active)	–
CCN1C(=O)c2ccccc2[S@](=O)c2ccc(C(=O)N[C@H](C)c3ccc(Br)cc3)cc21	9.13 µM (active)	–
CN1C(=O)c2ccccc2S(=O)c2ccc(C(=O)NCCc3cccs3)cc21 (stereo not drawn)	20.4 µM (active)	–
CN1C(=O)c2ccccc2[S@@](=O)c2ccc(C(=O)NCCc3cccs3)cc21	–	-21.4%
CN1C(=O)c2ccccc2[S@](=O)c2ccc(C(=O)NCc3cccnc3)cc21	14.5 µM (active)	–
CCN1C(=O)c2ccccc2[S@](=O)c2ccc(C(=O)NCc3ccc(C#N)cc3)cc21	1.62 µM (active)	–
CCN1C(=O)c2ccccc2[S@](=O)c2ccc(C(=O)NCc3ccc(F)cc3)cc21	3.24 µM (active)	–
CN1C(=O)c2ccccc2[S@](=O)c2ccc(C(=O)NCCN3CCCC3)cc21	4.58 µM (active)	–
CN1C(=O)c2ccccc2[S@](=O)c2ccc(C(=O)NCCc3cccs3)cc21	12.9 µM (active)	–
CN1C(=O)c2ccccc2[S@](=O)c2ccc(C(=O)NCc3ccc(Cl)cc3)cc21	10.2 µM (active)	–
CCN1C(=O)c2ccccc2[S@](=O)c2ccc(C(=O)NCc3ccc(OC)cc3)cc21	2.89 µM (active)	–
CN1C(=O)c2ccccc2[S@](=O)c2ccc(C(=O)NCc3ccc(Br)cc3)cc21	4.58 µM (active)	–
